Where “and” joins values, the source holds several entries; their conditions need not be identical. Identical values can stand only once. About 79,000 compounds went through this panel and 15% of them were active in at least one assay; those are over-represented in the sample as a whole. Unmarked numbers belong to inactive results. Calls of active or inactive are those of the source. Rule as the data show it: active = growth inhibition above about 70%; inactive = the rest.
Experiment: NCI Yeast Anticancer Drug Screen. Data for the mec2-1 strain (AID 157)
Conditions: S. cerevisiae mec2-1 strain, at 50.0 µM (retest, dose inferred, filed as 5.0), active compounds read high
Procedure, shortened: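 Growth inhibition is read against vehicle-treated controls after compound exposure of the mec2-1 yeast strain, which is defective in DNA damage repair or cell cycle control.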

Row | Compound | growth inhibition
1 | COc1cccc2c1C(=O)c1c(O)c3c(c(O)c1C2=O)C[C@@](O)(C(C)=O)C[C@@H]3OC1CC(O)C(O)C(C)O1 (stereo partly specified) | 94% (active)
2 | COc1cccc2c1C(=O)c1c(O)c3c(c(O)c1C2=O)C[C@@](O)(C(C)=O)C[C@@H]3OC1CC(N(C)C)C(O)C(C)O1 (stereo partly specified) | 98% (active)
3 | C[N+]1(C)CCC(c2ccccc2)(c2ccccc2)C(=O)C1 | -3%
4 | CC[C@@]1(OC(=O)C(N)CCCCN)C(=O)OCc2c1cc1n(c2=O)Cc2cc3ccccc3nc2-1 (stereo partly specified) | 96% (active)
5 | CCN(CCO)CCNc1ccc(C)c2sc3ccccc3c(=O)c12 | 92% (active)
6 | NC(=O)SCC(=O)NNc1ccccc1 | 40%
7 | CCN(CC)c1ccc(C(=C2C=CC(=[N+](CC)CC)C=C2)c2ccc(N(CC)CC)cc2)cc1 | 92% (active)
8 | Nc1ncnc2c(C3OC(CO)C(O)C3O)scc12 (stereo unspecified) | 40%
9 | Nc1ccc(Cn2ccc3c4c(N)nc(N)nc4ccc32)cc1 | 96% (active)
10 | Cc1n(CC(C)C)c2c([n+]1C)C(=O)c1ccccc1C2=O | 99% (active)
11 | c1ccc(Cc2cc3ccccc3c3ccccc23)cc1 | 23%
12 | Nc1nc(N)c2c(Cl)c(CNc3ccc(Cl)c(Cl)c3)ccc2n1 | 98% (active)
13 | C=C1CC2(CC(c3ccccc3OC)OC(c3ccccc3OC)C2)OC1=O (stereo unspecified) | 10%
14 | O=[N+]([O-])c1c(Cl)nc2ccccn12 | 28%
15 | C/C(=N\NC(=S)N1CCN(c2ccccn2)CC1)c1nccs1 | 99% (active)
16 | Clc1nc(Cl)c(Cl)c(Cl)n1 | 100% (active)
17 | COc1ccc(COc2ccc(C(=O)CCN3CCOCC3)cc2)cc1 | 80% (active)
18 | O/N=C/c1cc(I)c(O)c(I)c1 | 99% (active)
19 | COC1OC2COC(c3ccccc3)OC2C(O)C1OS(=O)(=O)c1ccc(C)cc1 (stereo unspecified) | 51%

Row | Compound | growth inhibition
20 | C=C1CC2(CC(c3ccccc3C)OC(c3ccccc3C)C2)OC1=O (stereo unspecified) | 94% (active)
21 | Cc1ccc2c(c1)C1(C)OC(C=CC1=O)O2 (stereo unspecified) | 99% (active)
22 | COc1cc(OC)c(OC)cc1/C=C\c1ccnc2ccccc12 | 65%
23 | Cc1n(Cc2ccccc2)c2c([n+]1C)C(=O)c1ccccc1C2=O | 98% (active)
24 | O=[N+]([O-])c1cc2c(cc1S(=O)(=O)O)C1C(C3C2C2(Cl)C(Cl)=C(Cl)C3(Cl)C2(Cl)Cl)C2(Cl)C(Cl)=C(Cl)C1(Cl)C2(Cl)Cl (stereo unspecified) | 26%
25 | CCOC(=O)Nc1c(C)cc(C)c(Br)c1C | 6%
26 | COc1cc2c(c(OC)c1OC)-c1ccc(SC)c(=O)cc1C(NC(=O)c1ccccc1)CC2 (stereo unspecified) | 61%
27 | CCCCCCCCCCS(=O)CC(CO)NC(=O)/C=C/c1c(C)[nH]c(=O)[nH]c1=O (stereo unspecified) | 94% (active)
28 | C/C(N=NC(=S)N1CCCCCC1)=C1\C=CC=CN1O | 31%
29 | Cc1cc(NCCCCCCCNc2cc(C)nc3cc([N+](=O)[O-])ccc23)c2ccc([N+](=O)[O-])cc2n1 | 83% (active)
30 | CC1CC[P+](c2ccccc2)(c2ccccc2)c2c1ccc1ccccc21 (stereo unspecified) | 98% (active)
31 | O=C1C(Cl)=C(N2CCN(C3=C(Cl)C(=O)c4ccccc4C3=O)CC2)C(=O)c2ccccc21 | 99% (active)
32 | CCN1CCC(O)(c2ccc(Oc3ccccc3)cc2)C(C(=O)c2ccc(Oc3ccccc3)cc2)C1 (stereo unspecified) | -8%
33 | Cc1ccc(NCCN(C)C)c2c(=O)c3cc(O)ccc3sc12 | 99% (active)
34 | COc1ccc2nc(C)cc(NCCCCCCCCCNc3cc(C)nc4ccc(OC)cc34)c2c1 | 94% (active)
35 | Cc1n(-c2ccccc2)c2c([n+]1Cc1ccc([N+](=O)[O-])cc1)C(=O)c1ccccc1C2=O | 98% (active)
36 | CC1(O)Cc2c(O)c3c(c(O)c2CC1O)C(=O)C=CC3=O (stereo unspecified) | 46%
37 | c1ccc(C2=NC(c3ccccc3)=NS(S3=NC(c4ccccc4)=NC(c4ccccc4)=N3)=N2)cc1 (stereo unspecified) | 98% (active)
38 | CC[C@](O)(CC(=O)O[C@H]1C(=O)O[C@@H]2C[C@H]3C(C)=CC(=O)[C@@H](O)[C@]3(C)[C@H]3[C@@]4(O)OC[C@]32[C@@H]1[C@@H](C)[C@H]4O)C(C)C | 98% (active)

Same assay, conditions: S. cerevisiae mec2-1 strain, at 50.0 µM, active compounds read high

Row | Compound | growth inhibition
39 | COc1cccc2c1C(=O)c1c(O)c3c(c(O)c1C2=O)C[C@@](O)(C(C)=O)C[C@@H]3OC1CC(O)C(O)C(C)O1 (stereo partly specified) | 88.3% (active)
40 | COc1cccc2c1C(=O)c1c(O)c3c(c(O)c1C2=O)C[C@@](O)(C(C)=O)C[C@@H]3OC1CC(N(C)C)C(O)C(C)O1 (stereo partly specified) | 90.3% (active)
41 | C[N+]1(C)CCC(c2ccccc2)(c2ccccc2)C(=O)C1 | 9.05% and 19.3%
42 | CC[C@@]1(OC(=O)C(N)CCCCN)C(=O)OCc2c1cc1n(c2=O)Cc2cc3ccccc3nc2-1 (stereo partly specified) | 83.9% (active)
43 | CCN(CCO)CCNc1ccc(C)c2sc3ccccc3c(=O)c12 | 90.7% (active)
44 | NC(=O)SCC(=O)NNc1ccccc1 | 13.3% and 39.9%
45 | CCN(CC)c1ccc(C(=C2C=CC(=[N+](CC)CC)C=C2)c2ccc(N(CC)CC)cc2)cc1 | 73% (active)
46 | Nc1ncnc2c(C3OC(CO)C(O)C3O)scc12 (stereo unspecified) | 26.4%
47 | Nc1ccc(Cn2ccc3c4c(N)nc(N)nc4ccc32)cc1 | 68.3%
48 | Cc1n(CC(C)C)c2c([n+]1C)C(=O)c1ccccc1C2=O | 90.4% (active)
49 | c1ccc(Cc2cc3ccccc3c3ccccc23)cc1 | 14.9%
50 | Nc1nc(N)c2c(Cl)c(CNc3ccc(Cl)c(Cl)c3)ccc2n1 | 91% (active)
51 | C=C1CC2(CC(c3ccccc3OC)OC(c3ccccc3OC)C2)OC1=O (stereo unspecified) | 74.7% (active)
52 | O=[N+]([O-])c1c(Cl)nc2ccccn12 | 26.1%
53 | C/C(=N\NC(=S)N1CCN(c2ccccn2)CC1)c1nccs1 | 91.6% (active)
54 | Clc1nc(Cl)c(Cl)c(Cl)n1 | 72.5% (active)
55 | COc1ccc(COc2ccc(C(=O)CCN3CCOCC3)cc2)cc1 | 96.5% (active)
56 | O/N=C/c1cc(I)c(O)c(I)c1 | 98.2% (active)
57 | COC1OC2COC(c3ccccc3)OC2C(O)C1OS(=O)(=O)c1ccc(C)cc1 (stereo unspecified) | 46.4% and 2.7%

Row | Compound | growth inhibition
58 | C=C1CC2(CC(c3ccccc3C)OC(c3ccccc3C)C2)OC1=O (stereo unspecified) | 83.7% (active)
59 | Cc1ccc2c(c1)C1(C)OC(C=CC1=O)O2 (stereo unspecified) | 91% (active)
60 | COc1cc(OC)c(OC)cc1/C=C\c1ccnc2ccccc12 | 37%
61 | Cc1n(Cc2ccccc2)c2c([n+]1C)C(=O)c1ccccc1C2=O | 91.8% (active)
62 | O=[N+]([O-])c1cc2c(cc1S(=O)(=O)O)C1C(C3C2C2(Cl)C(Cl)=C(Cl)C3(Cl)C2(Cl)Cl)C2(Cl)C(Cl)=C(Cl)C1(Cl)C2(Cl)Cl (stereo unspecified) | 69.9%
63 | CCOC(=O)Nc1c(C)cc(C)c(Br)c1C | 98.7% (active)
64 | COc1cc2c(c(OC)c1OC)-c1ccc(SC)c(=O)cc1C(NC(=O)c1ccccc1)CC2 (stereo unspecified) | 86.9% (active)
65 | CCCCCCCCCCS(=O)CC(CO)NC(=O)/C=C/c1c(C)[nH]c(=O)[nH]c1=O (stereo unspecified) | 89.8% (active)
66 | C/C(N=NC(=S)N1CCCCCC1)=C1\C=CC=CN1O | 74.2% (active)
67 | Cc1cc(NCCCCCCCNc2cc(C)nc3cc([N+](=O)[O-])ccc23)c2ccc([N+](=O)[O-])cc2n1 | 77% (active)
68 | CC1CC[P+](c2ccccc2)(c2ccccc2)c2c1ccc1ccccc21 (stereo unspecified) | 90.2% (active)
69 | O=C1C(Cl)=C(N2CCN(C3=C(Cl)C(=O)c4ccccc4C3=O)CC2)C(=O)c2ccccc21 | 87.8% (active)
70 | CCN1CCC(O)(c2ccc(Oc3ccccc3)cc2)C(C(=O)c2ccc(Oc3ccccc3)cc2)C1 (stereo unspecified) | 22.5%
71 | Cc1ccc(NCCN(C)C)c2c(=O)c3cc(O)ccc3sc12 | 91.3% (active)
72 | COc1ccc2nc(C)cc(NCCCCCCCCCNc3cc(C)nc4ccc(OC)cc34)c2c1 | 87.9% (active)
73 | Cc1n(-c2ccccc2)c2c([n+]1Cc1ccc([N+](=O)[O-])cc1)C(=O)c1ccccc1C2=O | 89% (active)
74 | CC1(O)Cc2c(O)c3c(c(O)c2CC1O)C(=O)C=CC3=O (stereo unspecified) | 69.2%
75 | c1ccc(C2=NC(c3ccccc3)=NS(S3=NC(c4ccccc4)=NC(c4ccccc4)=N3)=N2)cc1 (stereo unspecified) | 75.2% (active)
76 | CC[C@](O)(CC(=O)O[C@H]1C(=O)O[C@@H]2C[C@H]3C(C)=CC(=O)[C@@H](O)[C@]3(C)[C@H]3[C@@]4(O)OC[C@]32[C@@H]1[C@@H](C)[C@H]4O)C(C)C | 91.7% (active)

From PubChem BioAssay (NCI)
